About 83,000 compounds went through this panel and 20% of them were active in at least one assay; those are over-represented in the sample as a whole.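 Values shown are percent growth following 48 h exposure of cells in 96-well plates to a single concentration of compound; below 10 was considered active.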 Active and inactive are the calls of the source.
Tests used:
Assay in all cases: NCI-60 one-dose screen, 48 h (100 = growth as untreated, 0 = no growth, -100 = all killed)
Details in all cases: 10 µM unless noted
[1] = test system: NCI-H23 lung
[2] = test system: NCI-H226 lung
[3] = test system: NCI-H322M lung
[4] = test system: HOP-62 NSCLC
[5] = test system: NCI-H460 lung
[6] = test system: HOP-92 NSCLC
[7] = test system: NCI-H522 lung
[8] = test system: A549/ATCC NSCLC
[9] = test system: 786-0 renal
[10] = test system: DU-145 prostate
[11] = test system: K-562 leukemia
[12] = test system: MALME-3M melanoma
[13] = test system: MDA-MB-231 breast
[14] = test system: RXF 393 renal
[15] = test system: SF-268 CNS
[16] = test system: SF-295 CNS
[17] = test system: SF-539 CNS
[18] = test system: UACC-257 melanoma
[19] = test system: M14 melanoma

Measured: growth

CN(C)c1ccc2cc(-c3ccccc3F)c(N)nc2c1
active: [7] -1.23% | [12] -22.1% | [16] 0.224% | [17] -16.4%
inactive: [1] 21.4% | [2] 59.3% | [3] 55.1% | [4] 37.4% | [5] 15.9% | [6] 32.3% | [8] 22.1% | [9] 34% | [10] 17.1% | [11] 13.5% | [13] 64.7% | [14] 19.1% | [15] 45.1% | [18] 45.7% | [19] 10.5%

Cl.Fc1c[c-]c(-c2ccccn2)c(F)c1.[Pt].c1ccc([PH+](c2ccccc2)c2ccccc2[PH+](c2ccccc2)c2ccccc2)cc1
active: [1] -84.6% | [2] -70% | [3] -99.4% | [4] -62.2% | [5] -73.2% | [6] -68% | [7] -63% | [8] -68.9% | [9] -73.9% | [10] -98.9% | [11] 0.976% | [12] -83.8% | [13] -93.3% | [14] -86.8% | [15] -72.3% | [16] -90.8% | [17] -93.6% | [18] -71.8% | [19] -72.5%

Cc1cc(NS(=O)(=O)c2ccccc2)c(OS(=O)(=O)c2ccccc2)cc1C
inactive: [1] 98.6% | [2] 101% | [3] 110% | [4] 105% | [5] 106% | [6] 88.1% | [7] 97.4% | [8] 104% | [9] 112% | [10] 120% | [11] 88.8% | [12] 113% | [13] 101% | [14] 111% | [15] 105% | [16] 113% | [17] 98.5% | [18] 109% | [19] 96.8%

CCNCCNc1cc(-c2ccc(F)cc2)c(C#N)c2nc3ccccc3n12
inactive: [1] 77.8% | [2] 93.1% | [3] 66.3% | [4] 75.6% | [6] 52.1% | [7] 64.3% | [8] 46% | [9] 57.9% | [10] 46.4% | [13] 17.9% | [14] 29.7% | [15] 53.8% | [16] 38.5%
active: [5] 3.07% | [11] -19.1% | [12] -60.1% | [17] -88.4% | [18] -76.8% | [19] -64.1%

C=C1c2c(C)nn(-c3ccc(N)cc3)c2N(C)C23CC1C1(C)c4c(C)nn(-c5ccc(N)cc5)c4N(C)C(C)(CC12)C3 (stereo unspecified)
inactive: [1] 93.6% | [2] 71.2% | [3] 92.1% | [4] 88.3% | [5] 57.2% | [6] 90.2% | [7] 62.3% | [8] 50.1% | [9] 81.1% | [10] 81.4% | [11] 42.9% | [12] 102% | [13] 89.2% | [14] 71.7% | [15] 76.5% | [16] 52.5% | [17] 100% | [18] 72.5% | [19] 61.6%

COc1ccc(-n2ncn(CCCCCCn3cnn(-c4ccc(OC)cc4)c3=O)c2=O)cc1
inactive: [1] 82.9% | [2] 80.3% | [3] 88.4% | [4] 89.5% | [5] 103% | [6] 89.4% | [7] 76.3% | [8] 96.7% | [9] 96.7% | [10] 101% | [11] 72.7% | [12] 95.7% | [13] 87.4% | [14] 98.2% | [15] 91.4% | [16] 93.6% | [17] 91.7% | [18] 101% | [19] 97.5%

COc1cc2c(=O)n(CCCn3ccnc3)c3c4cc5c(cc4ccc3c2cc1OC)OCO5
active: [1] 5.18% | [2] -42.5% | [5] -9.42% | [6] -5.78% | [7] 5.91% | [9] -57.3% | [13] 7.7% | [14] -27% | [16] -18.4% | [17] -20.2% | [18] 3.98% | [19] -4.48%
inactive: [3] 17.5% | [4] 10.5% | [8] 22% | [10] 15.2% | [11] 24% | [12] 39.9% | [15] 29%

N=C(N)c1ccc(-c2ccc(-c3ccc(Cl)c(Cl)c3)o2)cc1
inactive: [1] 45.4% | [2] 90.5% | [4] 42.3% | [6] 58.9% | [7] 57.7% | [12] 53.6% | [14] 60.2% | [15] 73.1% | [18] 84.5% | [19] 11.8%
active: [3] -23% | [5] -68.8% | [8] -6.23% | [9] -91.1% | [10] 3.63% | [11] -30.2% | [13] -61% | [16] -80% | [17] -89.1%

CN(C)c1ccc(C#Cc2c(F)cccc2Cl)cc1
inactive: [1] 70.6% | [2] 90.4% | [3] 86.7% | [4] 71.8% | [5] 98.9% | [6] 79.5% | [7] 65.1% | [8] 87.5% | [9] 112% | [10] 101% | [11] 95.5% | [12] 93.4% | [13] 66.2% | [14] 112% | [15] 87.7% | [16] 76.5% | [17] 94.6% | [18] 91.2% | [19] 100%

Source: PubChem BioAssay (NCI)
